# Shown are actives, neighbours in structure and some others; about 3.8% of the full set was active somewhere.
# HT1080 IDH1KD tx: kills HT-1080 cells with IDH1 knockdown. HT-1080 IDH1 knockdown viability, ATP luminescence, 48 h. Potency, µM (titrated, usually from 46.1 µM), without a hit: at the highest dose activity, negative = toxicity, hits mostly cytotoxic. actives 2% (n = 360,000);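 note: 0% = DMSO wells and -100% = cell-free medium wells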
#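 Viability of IDH1-knockdown HT-1080 fibrosarcoma cells was assessed by CellTiter-Glo after 48 h at 37 °C with titrated compound; concentration-effect curves were classified by fit quality and response size.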
# TGFb SMAD3 inh: blocks TGF-b signaling | HepG2 CAGA-GFP TGF-b/SMAD3 reporter, GFP fluorescence, 18 h; TGF-beta stimulated, 500 pg/mL final | Potency, µM (doses to about 46.1 µM), for inactives: top-dose activity, negative = inhibition, hits mostly inhibitors | actives 1.2% (n = 410,000) | AID 588855; note: % is set by controls: 0 for no effect and ±100 for the full control effect; nearly all actives have a fitted effect of over 65% in size
#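 Read-out: total well GFP (ex488/em500-530) summed from mean per-cell fluorescence. Cells: HEPG2 CAGA-GFP, 1% FBS DMEM, 18 h at 37 degrees C with 500 pg/mL final TGF-beta. Unstimulated wells served as the full-inhibition control; stimulated DMSO wells = 0%.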
# HT1080NT lethal: kills 2HG-producing HT-1080-NT fibrosarcoma cells | Potency, µM (top dose mostly 46.1 µM), for inactives: top-dose activity, negative = less viability, hits mostly cytotoxic | HT-1080-NT fibrosarcoma viability, CellTiter-Glo ATP luminescence, 48 h | actives 1.6% (n = 360,000);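 note: NT is the 2HG producing partner of a matched IDH1 knockdown line; 0% = DMSO-treated cells and -100% = media-only wells without cells; nearly all actives have a fitted effect of over 55% in size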
#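 Read-out is CellTiter-Glo luminescence after 10 minutes at room temperature, following 48 hours' compound treatment of HT-1080-NT cells (750 cells/well, RPMI, 5% FBS, 37 degrees C).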
# ATXN viability: viability counter-screen for ATXN expression inhibitors. S2 cells (HEK-293 line with an ATXN2-luciferase reporter) viability, CellTiter-Fluor protease fluorescence, 24 h. Potency, µM (top dose mostly 56.7 µM), actives largely listed as cytotoxic. actives 0.49% (n = 400,000). AID 651635; note: nearly all actives have a fitted effect of over 40% in size
# ATXN2 expr inh: inhibitors of ATXN2 expression; HEK-293 ATXN2-luciferase reporter, luminescence, 24 h; Potency, µM (titrated, usually from 57 µM), for the others: at the top dose activity change, negative = inhibition, most hits filed as inhibitors; actives 0.72% (n = 360,000); AID 1745845; note: % is set by controls: 0 for no effect and ±100 for the full control effect; nearly all actives have a fitted effect of over 55% in size
#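 ATXN2-luciferase reporter cells (luciferase flanked by upstream and downstream ATXN2 gene portions) were treated 24 h at 37 °C with compounds at up to 57 uM. SteadyGlo luminescence gave expression; GF-AFC fluorescence gave viability.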
# HepG2 tox: counter-screen for TGF-b inhibitors: cytotoxicity in HepG2 cells; actives 0.76% (n = 410,000); Potency, µM (top dose mostly 46.1 µM), without a hit: at the highest dose activity change, negative = cytotoxicity, actives largely listed as cytotoxic; HepG2 CAGA-GFP viability, ATP luminescence, 18 h
#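 CellTiter-Glo luminescence gave cytotoxicity after 18 hours at 37 degrees C. The cells were HepG2 CAGA-GFP in 1% FBS DMEM, stimulated with 500 pg/mL TGF-beta after compound addition. %Activity was normalised to no-cell wells (complete cell-killing) and DMSO (no toxicity), and curves were fitted and classified.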
# The depositor's hits bear a star; i = inactive; ? = inconclusive; . = not tested or not shown; ! = a repeat was not active; [ ] = remark or other dose. Calls come from the whole dose curve; as a rule, active = well fitted curve in the direction sought with a large enough effect; inconclusive = small, poorly fitted or top-dose-only effect, or another doubt; inactive = no such curve, though single readings can be large; an effect the other way counts as inactive or inconclusive. Potency is the fitted concentration of half-maximal effect.
SMILES,HT1080 IDH1KD tx,TGFb SMAD3 inh,HT1080NT lethal,ATXN viability,ATXN2 expr inh,HepG2 tox
COc1ccccc1-n1cc(-c2ccccc2)[nH]c1=S,10%,-3%,10%,?,.,-21%
CCOc1ccc(C(=O)Nc2ccccc2C(=O)OCc2cc(=O)n3nc(C4CC4)sc3n2)cc1,.,4%,.,i,15%,-1%
C=C1CC(COc2ccc3c(C)c(Cl)c(=O)oc3c2)(c2ccccc2)OC1=O (stereo unspecified),6.5µM*,?,16µM*,.,?,-99%
C=CCC[C@H](Cc1ccc(F)cc1)C(=O)O[C@H](CNC(=O)[C@@H](CC=C)CC(=O)N(CCO)Cc1ccccc1)c1ccccc1,?,?,?,22µM*,?,-58%
CC(C)(C)c1ccc(C(=O)N2CCC(=O)N([C@H](COCc3ccccc3)Cc3ccccc3)CC2)cc1,?,.,?,.,32µM*,.
CC(=O)Nc1ccc(NC(=O)COc2c(C)cc(Br)cc2C)cc1,-8%,-24%,-9%,i,14%,-30%
CC(=O)Nc1cc(C(=O)N2CCN(c3ccccc3)CC2C)cc2ncn(CCc3ccccn3)c12 (stereo unspecified),.,.,.,i,.,.
COc1ccc(S(=O)(=O)NCC(c2ccco2)S(=O)(=O)c2ccc(C)cc2)cc1C (stereo unspecified),.,10µM*,.,.,.,-5%
COc1cc2c(cc1OC)CN(CCc1ccc(NC(=O)c3cccc4c(=O)c5cccc(OC)c5[nH]c34)cc1)CC2,.,.,.,.,9%,.
CN(C)CCN1C(=O)C(=O)/C(=C(/O)c2ccc(S(=O)(=O)N3CCOCC3)cc2)C1c1ccccc1 (stereo unspecified),-21%[9.24 µM],-2%,-21%,i,7%,-7%
COCc1[nH]nc2c1C1(C(=O)N(C)c3ccccc31)C(C#N)=C(N)O2 (stereo unspecified),-3%,3%,-3%,i,1%,-1%
Cc1ccccc1C(=O)Nc1cccc(C(=O)OCc2cc(=O)n3nc(C4CC4)sc3n2)c1,.,-35%,.,?,5%,-11%
Cc1cccc(Nc2nc(-c3ccc(F)cc3)cs2)n1,-15%,0%,-3%,?,?,-15%
CN(C)c1ccc(N/C=C/C(=O)c2ccccc2)cc1,?,11%,8.9µM*,i,?,-21%
CCOc1ccccc1N1CC(c2nc3ccccc3n2CCOc2ccccc2)CC1=O (stereo unspecified),.,?,.,?,0%,-45%
O=C(Nc1ccc(Br)cc1)c1cc(-c2ccncc2)nc2ccccc12,8.2µM*,?,6.5µM*,i,-25%,0%
CCc1ccc(Nc2n[n+](-c3ccccc3)c(-c3c(Cl)cccc3Cl)s2)cc1,?,7.1µM*,21µM*,10µM*,10µM*,-108%
COc1cccc(CNC(=O)C2CCCN(S(=O)(=O)N(C)c3ccc(F)cc3)C2)c1OC (stereo unspecified),.,?,.,.,.,-34%
Cc1noc(C)c1COc1ccc(C(=O)O)cc1,5%,-4%,?,i,7%,-12%
CCN(CC)Cc1cc(Nc2c3ccccc3nc3c4ccccc4n(C)c23)cc(CN(CC)CC)c1O,?,-30%,18µM*,32µM*,20µM*,-57%
CN1C/C(=C/c2cccnc2)C(=O)/C(=C/c2cccnc2)C1,?,2.8µM*,?,?,20µM*,-77%
C/C=C(\C)C(=O)NCCN1Cc2ccccc2OC(c2ccccc2OC)C1 (stereo unspecified),.,.,.,i,.,.
Cc1cc(C(=O)N/N=C/c2c3ccccc3cc3ccccc23)n[nH]1,16µM*,?,?,?,-18%,-46%
COc1cc(F)ccc1CN1CCC(C(=O)Nc2ccc(Oc3ccccc3)nc2)CC1,21µM*,-23%,?,i,-27%,-27%
COc1ccc(C(=O)Oc2ccc(C(c3c(C)[nH][nH]c3=O)c3c(C)[nH][nH]c3=O)cc2)cc1,.,-6%,.,i,23%,0%
SMILES,HT1080 IDH1KD tx,TGFb SMAD3 inh,HT1080NT lethal,ATXN viability,ATXN2 expr inh,HepG2 tox
COc1cc(-c2ccc(C(F)(F)F)cn2)cc2c1OCCN(S(=O)(=O)C[C@]13CC[C@H](CC1=O)C3(C)C)C2,.,.,.,i,.,.
CCOc1ccc(N(C)C(=O)c2oc(=O)c3ccccc3c2-c2ccccc2)cc1,.,16µM*,.,.,.,-31%
c1ccc(N=c2nc(-c3ccccc3)n(-c3ccccc3)s2)cc1,.,2.8µM*,.,.,.,-84%
COc1cc2c3c(c1)C(C)CC(C)(C)N3C(=O)C2=O (stereo unspecified),-3%,62%,-5%,i,-20%,7%
COCc1nnc(NC(=O)c2c(-c3c(Cl)cccc3Cl)noc2C)s1,21µM*,2%,?,?,-4%,-22%
CCN(CC)c1ccc(-c2nnc(SCC(=O)NCc3ccco3)n2C)cc1,.,-2%,.,.,.,-6%
O=C1c2[nH]nc(-c3ccccc3O)c2C(c2cccc(Br)c2)N1Cc1ccncc1 (stereo unspecified),.,?,.,11µM*,?,-38%
COc1ccc(C(=O)NC(=S)Nc2ccc(Cc3ccncc3)cc2)cc1,21µM*,-26%,18µM*,?,-26%,-17%
Cc1ccc(-n2[nH]c(C)c(N=Nc3cccc(-c4cccc(C(=O)O)c4)c3O)c2=O)cc1C,.,.,.,i,?,.
COc1cc(CN2CCCC(n3cc(C(=O)N4CCCCC4)nn3)C2)cc2c1OCO2 (stereo unspecified),.,.,.,i,.,.
COCc1cc(CN2CCCC2)c(O)c2ncccc12,0.63µM*,?,1.1µM*,?,?,-26%
CCOc1ccccc1NC(=O)CSc1nc2ccccc2c2nc(CCn3cncc3C)nn12,.,?,.,28µM*,-1%,-23%
Cc1nn2c(N3CCN(C)CC3)c3c(nc2c1-c1ccccc1)CCCC3,-8%,-10%,-8%,20µM*,?,-18%
CCCCCCCCNC(=S)NCCN1CCCCC1,-3%,?,-27%,25µM*,.,-23%
Cc1ccc(S(=O)(=O)N/N=C\c2ccc([N+](=O)[O-])o2)cc1C,0%,-26%,16%,i,-8%,6%
CCCCCCCCCCCCCCC(O)C[N+](C)(CCO)CCO (stereo unspecified),18µM*,?,?,?,-38%,-104%
CC(=O)Nc1ccc(NC(=O)c2nc(SCc3ccccc3F)ncc2Cl)cc1,.,0%,.,.,.,-48%
Cc1ccc(S(=O)(=O)N2CCN(c3nc(-c4cccs4)nc4c3ncn4COC(=O)C(C)(C)C)CC2)cc1,0%,.,5%,.,.,.
